According to PubChem BioAssay AID1159580 (chemical genetic matrix, 2015):
Among all 5,500 compounds or so, about 2,000 (36%) were called active. Another 18% or so got no clear call; they are omitted. No stated cut-off is given here; in the data, active means normalized growth mostly below about 0.91 (no sharp cut-off); inconclusive means no clear call, values can overlap the other calls; inactive means mostly above about 0.92. The list shows a part of the results.

Experiment: chemical genetic growth profiling, strain panel (AID 1159580);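 further: tested at 20 µM; growth read once vehicle control cultures reached saturation at 30 °C; 1 = growth at the plate median or of vehicle wells; lower values mean less growth of the strain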
Settings: growth OD

Measured: normalized growth

CC(=O)[O][Hg][c]1ccccc1
active: S. cerevisiae deletion strains, locus YJR066W, strain TOR1, hits give low values 0.00688 | S. cerevisiae deletion strains, locus YJR075W, strain HOC1, hits give low values 0.0645 | S. cerevisiae deletion strains, locus YKL009W, strain mrt4, hits give low values 0.0761 | S. cerevisiae deletion strains, locus YKL068W, hits give low values 0.0552 | S. cerevisiae deletion strains, locus YKL085W, strain MDH1 (second series), hits give low values 0.0536 | S. cerevisiae deletion strains, locus YKL085W, strain MDH1, hits give low values 0.0536 | S. cerevisiae deletion strains, locus YKL160W, strain elf1, hits give low values 0.0629 | S. cerevisiae deletion strains, locus YKL190W, strain CNB1, hits give low values 0.0488 | S. cerevisiae deletion strains, locus YKR001C, strain vps1, hits give low values 0.0636 | S. cerevisiae deletion strains, locus YKR026C, strain gcn3, hits give low values 0.0658 | S. cerevisiae deletion strains, locus YKR091W, strain srl3, hits give low values 0.0596 | S. cerevisiae deletion strains, locus YLL001W, strain dnm1, hits give low values 0.0611 | S. cerevisiae deletion strains, locus YLL026W, hits give low values 0.0582 | S. cerevisiae deletion strains, locus YLL041C, strain sdh2, hits give low values 0.0595 | S. cerevisiae deletion strains, locus YLR027C, strain aat2, hits give low values 0.0573 | S. cerevisiae deletion strains, locus YLR039C, strain RIC1, hits give low values 0.0904 | S. cerevisiae deletion strains, locus YLR058C, strain SHM2, hits give low values 0.0508 | S. cerevisiae deletion strains, locus YLR102C, strain apc9, hits give low values 0.0618 | S. cerevisiae deletion strains, locus YLR113W, strain HOG1, hits give low values 0.158 | S. cerevisiae deletion strains, locus YLR221C, strain rsa3, hits give low values 0.0629 | S. cerevisiae deletion strains, locus YLR258W, strain gsy2, hits give low values 0.0604 | S. cerevisiae deletion strains, locus YLR262C, strain YPT6 (second series), hits give low values 0.0742 | S. cerevisiae deletion strains, locus YLR262C, strain YPT6, hits give low values 0.103 | S. cerevisiae deletion strains, locus YLR268W, strain sec22, hits give low values 0.0681 | S. cerevisiae deletion strains, locus YLR320W, strain mms22, hits give low values 0.0826 | S. cerevisiae deletion strains, locus YLR330W, strain CHS5, hits give low values 0.0544 | S. cerevisiae deletion strains, locus YLR342W, strain FKS1 (second series), hits give low values 0.0755 | S. cerevisiae deletion strains, locus YLR342W, strain FKS1, hits give low values 0.0633 | S. cerevisiae deletion strains, locus YLR357W, strain rsc2, hits give low values 0.127 | S. cerevisiae deletion strains, locus YLR370C, strain arc18, hits give low values 0.0626 | S. cerevisiae deletion strains, locus YLR371W, strain rom2, hits give low values 0.0637 | S. cerevisiae deletion strains, locus YLR384C, strain iki3, hits give low values 0.0624 | S. cerevisiae deletion strains, locus YLR418C, strain cdc73, hits give low values 0.0951 | S. cerevisiae deletion strains, locus YML016C, strain PPZ1, hits give low values 0.0524 | S. cerevisiae deletion strains, locus YML032C, strain rad52, hits give low values 0.0836 | S. cerevisiae deletion strains, locus YML120C, strain ndi1, hits give low values 0.0619 | S. cerevisiae deletion strains, locus YML124C, strain tub3, hits give low values 0.0593 | S. cerevisiae deletion strains, locus YMR058W, strain fet3, hits give low values 0.0602 | S. cerevisiae deletion strains, locus YMR078C, strain ctf18, hits give low values 0.0736 | S. cerevisiae deletion strains, locus YMR125W, strain sto1, hits give low values 0.0779 | S. cerevisiae deletion strains, locus YMR129W, hits give low values 0.0611 | S. cerevisiae deletion strains, locus YMR205C, strain PFK2, hits give low values 0.0858 | S. cerevisiae deletion strains, locus YMR223W, strain ubp8, hits give low values 0.0679 | S. cerevisiae deletion strains, locus YMR231W, strain pep5, hits give low values 0.0683 | S. cerevisiae deletion strains, locus YMR263W, strain SAP30, hits give low values 0.0622 | S. cerevisiae deletion strains, locus YMR307W, strain GAS1, hits give low values 0.119 | S. cerevisiae deletion strains, locus YNL067W, strain RPL9B, hits give low values 0.0529 | S. cerevisiae deletion strains, locus YNL071W, strain lat1, hits give low values 0.0614 | S. cerevisiae deletion strains, locus YNL128W, strain TEP1, hits give low values 0.0633 | S. cerevisiae deletion strains, locus YNL153C, strain GIM3, hits give low values 0.0495 | S. cerevisiae deletion strains, locus YNL183C, strain NPR1, hits give low values -0.000716 | S. cerevisiae deletion strains, locus YNL209W, strain ssb2, hits give low values 0.0586 | S. cerevisiae deletion strains, locus YNL233W, strain BNI4, hits give low values 0.0544 | S. cerevisiae deletion strains, locus YNL248C, strain rpa49, hits give low values 0.0785 | S. cerevisiae deletion strains, locus YNL250W, strain rad50, hits give low values 0.0635 | S. cerevisiae deletion strains, locus YNL271C, strain bni1, hits give low values 0.0615 | S. cerevisiae deletion strains, locus YNL298W, strain CLA4, hits give low values 0.0614 | S. cerevisiae deletion strains, locus YNL307C, strain MCK1, hits give low values 0.0689 | S. cerevisiae deletion strains, locus YNL322C, strain KRE1 (second series), hits give low values 0.0671 | S. cerevisiae deletion strains, locus YNL322C, strain KRE1, hits give low values 0.0528 | S. cerevisiae deletion strains, locus YNR049C, strain mso1, hits give low values 0.0595 | S. cerevisiae deletion strains, locus YNR052C, strain pop2, hits give low values 0.0629 | S. cerevisiae deletion strains, locus YOL006C, strain TOP1, hits give low values 0.102 | S. cerevisiae deletion strains, locus YOL147C, strain pex11, hits give low values 0.058 | S. cerevisiae deletion strains, locus YOR001W, strain rrp6, hits give low values 0.0684 | S. cerevisiae deletion strains, locus YOR061W, strain CKA2, hits give low values 0.0465 | S. cerevisiae deletion strains, locus YOR069W, strain VPS5, hits give low values 0.0482 | S. cerevisiae deletion strains, locus YOR070C, strain gyp1, hits give low values 0.0606 | S. cerevisiae deletion strains, locus YOR080W, strain dia2, hits give low values 0.0661 | S. cerevisiae deletion strains, locus YOR083W, strain WHI5, hits give low values 0.0628 | S. cerevisiae deletion strains, locus YOR106W, strain vam3, hits give low values 0.0631 | S. cerevisiae deletion strains, locus YOR136W, strain idh2, hits give low values 0.0713 | S. cerevisiae deletion strains, locus YOR144C, strain elg1, hits give low values 0.0581 | S. cerevisiae deletion strains, locus YOR184W, strain ser1, hits give low values 0.073 | S. cerevisiae deletion strains, locus YOR231W, strain MKK1, hits give low values 0.132 | S. cerevisiae deletion strains, locus YOR265W, strain rbl2, hits give low values 0.0563 | S. cerevisiae deletion strains, locus YOR270C, strain vph1, hits give low values 0.0933 | S. cerevisiae deletion strains, locus YOR290C, strain snf2, hits give low values 0.0699 | S. cerevisiae deletion strains, locus YOR316C, strain cot1, hits give low values 0.0597 | S. cerevisiae deletion strains, locus YPL051W, strain arl3, hits give low values 0.063 | S. cerevisiae deletion strains, locus YPL055C, strain LGE1, hits give low values 0.076 | S. cerevisiae deletion strains, locus YPL078C, strain atp4, hits give low values 0.0655 | S. cerevisiae deletion strains, locus YPL106C, strain sse1, hits give low values 0.1 | S. cerevisiae deletion strains, locus YPL240C, strain hsp82, hits give low values 0.0559 | S. cerevisiae deletion strains, locus YPL241C, strain CIN2, hits give low values 0.0515 | S. cerevisiae deletion strains, locus YPL256C, strain CLN2, hits give low values 0.132 | S. cerevisiae deletion strains, locus YPR119W, strain clb2, hits give low values 0.0616 | S. cerevisiae deletion strains, locus YPR141C, strain kar3, hits give low values 0.0673 | S. cerevisiae deletion strains, locus YPR163C, strain tif3, hits give low values 0.0707 | S. cerevisiae deletion strains, locus YPR167C, strain met16, hits give low values 0.0616 | S. cerevisiae deletion strains, strain wtn01, hits give low values 0.0633 | S. cerevisiae strains, strain wild type, hits give low values 0.0493
